Records with an inconclusive call do not appear. The source made the active and inactive calls. The calls were made as follows: active = hit-call score of the fitted dose curve at least 0.9, where 1 is the maximum; inconclusive = response in the unintended direction; inactive = score below 0.9.
Biological target: human Dopamine Receptor D2 (DRD2), DRD2 (gene 1813) (UniProt P14416)
Test: NVS_GPCR_hDRD2s: NovaScreen (NVS) G Protein-Coupled Receptor Assay for human Dopamine Receptor D2 (DRD2) (AID 2283266)
Method: NVS_GPCR_hDRD2s is a biochemical, single-readout assay that uses extracted gene-proteins from CHO in a cell-free assay. Measurements were taken 1.5 hours after chemical dosing in a 96-well plate.NVS_GPCR_hDRD2s is one of one assay component(s) measured or calculated from the NVS_GPCR_hDRD2s assay. It is designed to make measurements of radioligand binding, a form of binding reporter, as detected with scintillation counting signals by Filter-based radiodetection technology.Data from the assay component NVS_GPCR_hDRD2s was analyzed into 1 assay endpoint. This assay endpoint, NVS_GPCR_hDRD2s, was analyzed in the positive analysis fitting direction relative to DMSO as the negative control and baseline of activity. Using a type of binding reporter, loss-of-signal activity can be used to understand changes in the binding as they relate to the gene DRD2. Furthermore, this assay endpoint can be referred to as a primary readout, because the performed assay has only produced 1 assay endpoint. To generalize the intended target to other relatable targets, this assay endpoint is annotated to the gpcr intended target family, where the subfamily is rhodopsin-like receptor.
Binding assays used specific radioligands (tritiated, iodinated) with non-radioactive competitive displacement ligands in agonist or antagonist protocols (as indicated) and various reference compounds and inhibitors to titrate specific binding to receptors and transporters. Most enzyme assays (CYPs, kinases, phosphatases, proteases, HDACs) used recombinant protein and specific substrates (fluorescence mostly, some colorimetric and radioactive) and inhibitors, followed by a biochemical separation of substrate and product. All assays for the biochemical HTS were initially run in duplicate at a single concentration (10 uM for CYP450 assays and 25 uM for all others). […] Each assay was run with positive and negative controls, and concurrent controls on every plate. The follow-up (secondary) screen tested active chemical-pairs in concentration series, as well as a few additional assays not tested in the primary screen, some selected negative inactives, and several cases re-run in the concentration series for confirmatory purposes.

Sequence of human Dopamine Receptor D2 (DRD2), DRD2 (gene 1813) (P14416 whole entry, looked up): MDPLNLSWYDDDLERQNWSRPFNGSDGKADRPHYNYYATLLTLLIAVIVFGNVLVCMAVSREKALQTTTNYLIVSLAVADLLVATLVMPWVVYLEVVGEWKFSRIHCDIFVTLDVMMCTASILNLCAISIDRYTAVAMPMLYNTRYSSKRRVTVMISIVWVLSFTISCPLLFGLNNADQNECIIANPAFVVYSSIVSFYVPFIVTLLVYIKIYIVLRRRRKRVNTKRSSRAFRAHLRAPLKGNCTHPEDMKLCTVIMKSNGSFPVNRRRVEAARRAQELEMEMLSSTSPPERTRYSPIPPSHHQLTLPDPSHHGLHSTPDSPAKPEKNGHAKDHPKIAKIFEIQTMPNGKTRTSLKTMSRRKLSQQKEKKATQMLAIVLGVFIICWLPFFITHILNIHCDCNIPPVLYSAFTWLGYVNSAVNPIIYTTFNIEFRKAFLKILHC

AC50, active:
CCN(CC)C(=O)c1cc(S(=O)(=O)Cc2ccccc2)c(N2CCC(c3ccccc3)CC2)cc1N(CC)CCN(C)C 1.05 µM
Cc1cc2c(cc1C(F)(F)F)N(C(=O)Nc1ccc(Oc3cccnc3C)nc1)CC2 0.0486 µM
Cc1cc(F)ccc1-c1cc(N2CC[C@@H](O)[C@H]2CO)ncc1N(C)C(=O)C(C)(C)c1cc(C(F)(F)F)cc(C(F)(F)F)c1 7.16 µM
CCCCCCCCOC(=O)c1cc(O)c(O)c(O)c1 25 µM
CN(C)C(=O)C1(N2CCCCC2)CCN(CC[C@@]2(c3ccc(Cl)c(Cl)c3)CN(C(=O)c3ccccc3)CCO2)CC1 1.59 µM
O=C1c2ccccc2C(=O)N1CCc1noc(-c2ccc(CN3CCCCCC3)s2)n1 10.1 µM
NCc1cccc(C2CCN(C(=O)c3ccc(C#Cc4ccccc4F)o3)CC2)c1 9.74 µM
CN(C)c1ccc(C(=C2C=CC(=[N+](C)C)C=C2)c2ccc(N(C)C)cc2)cc1 2.02 µM
CC/C(=C(/CC)c1ccc(O)cc1)c1ccc(O)cc1 25 µM
CCCCCCCCCCCC[N+](C)(C)C 13 µM
CCOC(=O)O[C@H](C)OC(=O)c1ccc2c(c1)cc(C(=O)NC1CCN(C(C)C)CC1)n2Cc1cc(-c2ccc(Cl)s2)on1 3.6 µM
CCN(Cc1cccnc1)C(=O)c1cccc(Cl)c1[C@]1(C)C(=O)N(Cc2ccc(OC)cc2OC)c2ccc(Cl)cc21 1.91 µM

outcome, inactive:
COc1ccc2cc(S(=O)(=O)N[C@H](CC(=O)N[C@H](Cc3ccc(CN4[C@H](C)CCC[C@@H]4C)cc3)C(=O)N(C)C(C)C)c3ccc4c(c3)OCO4)ccc2c1
O=C(Nc1ccc(Cl)cc1)Nc1ccc(Cl)c(Cl)c1
COc1cc(C(=O)NC2CCN(C)CC2)ccc1Nc1ncc2c(n1)N(C1CCCC1)CC(F)(F)C(=O)N2C
O=C1CCC(C2CCCCC2)CC1
CCCCCCCCN(C)CCCCCCCC
